# Experimental data from PubChem BioAssay (Tox21).
# Several values for one entry are separate records, joined by “and”; a condition that tells them apart may be missing. Equal entries are not always repeated. Results filed as inconclusive are left out. Entries that show only a call come without a potency. Some compounds were tested as several samples or in several runs, with calls that do not always agree. Activity calls are given as the source filed them. Unless noted, calls follow the shape of the dose curve; as a rule, active = well fitted curve in the direction sought with a large enough effect in the repeat runs; inconclusive = weak or mixed curves; inactive = no such curve, though single readings can be large; an effect the other way counts as inactive or inconclusive.
# What was measured:
# [1] = qHTS assay to identify small molecule antagonists of the thyroid receptor (TR) signaling pathway (AID 743065); also: nearly all actives have a fitted effect of over 55% in size; also: potency is read from the fitted curve at half-maximal effect; as to activity, negative = inhibition: series mostly up to about 70 µM
# Summary of the method: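 Antagonism measured as loss of luciferase signal in GH3 cells stably carrying a TRE-luciferase reporter, co-treated with compound and T3 (1 nM final) for 23.5 h at 37 C. Viability was read in the same well by CellTiter-Fluor.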
# [2] = tested on: thyroid hormone receptor (rat, GH3 cells); assay: qHTS assay to identify small molecule agonists of the thyroid receptor (TR) signaling pathway (AID 743066; calls by dose curve)
# [3] = target: Estrogen receptor (Homo sapiens) (UniProt P03372); assay: qHTS assay to identify small molecule antagonists of the estrogen receptor alpha (ER-alpha) signaling pathway (AID 743069; active = well fitted curve in the direction sought with a large enough effect in the signal ratio in the repeat runs, not every such curve was filed as active; the % refers to the signal ratio)
# Estrogen receptor (Homo sapiens), sequence (P03372 whole entry, looked up): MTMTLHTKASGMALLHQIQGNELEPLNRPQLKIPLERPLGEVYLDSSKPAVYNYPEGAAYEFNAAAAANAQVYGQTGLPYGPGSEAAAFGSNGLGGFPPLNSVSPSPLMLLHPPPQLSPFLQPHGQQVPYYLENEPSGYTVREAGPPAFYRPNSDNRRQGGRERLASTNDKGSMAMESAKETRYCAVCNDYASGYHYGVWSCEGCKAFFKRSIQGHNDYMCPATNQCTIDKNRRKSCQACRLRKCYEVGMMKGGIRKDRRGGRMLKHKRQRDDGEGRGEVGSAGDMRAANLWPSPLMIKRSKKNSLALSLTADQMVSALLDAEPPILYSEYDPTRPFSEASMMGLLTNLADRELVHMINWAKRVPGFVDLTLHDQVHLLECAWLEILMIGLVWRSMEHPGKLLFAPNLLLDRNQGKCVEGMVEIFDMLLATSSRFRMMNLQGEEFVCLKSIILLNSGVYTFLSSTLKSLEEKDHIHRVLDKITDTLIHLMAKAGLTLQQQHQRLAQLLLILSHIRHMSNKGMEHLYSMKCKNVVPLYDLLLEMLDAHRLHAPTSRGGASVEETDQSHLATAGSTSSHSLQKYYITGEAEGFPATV
# Summary of the method: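 ER-alpha-UAS-bla GripTite HEK293 line; 2% charcoal-stripped FBS overnight; plated, 4 hr 37C/5% CO2; cpd in DMSO + 17beta-estradiol, 18 hr 37C; LiveBLAzer B/G FRET substrate 2 hr RT; fluorescence intensity.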
# [4] = qHTS assay to identify small molecule antagonists of the estrogen receptor alpha (ER-alpha) signaling pathway - cell viability counter screen (AID 743074; calls by dose curve;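 also: HEK293 cells carrying ER-alpha-UAS-bla reporter stimulated with 17beta-estradiol; nearly all actives have a fitted effect of over 45% in size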)
# [5] = target: Estrogen receptor (Homo sapiens) (UniProt P03372); assay: qHTS assay to identify small molecule agonists of the estrogen receptor alpha (ER-alpha) signaling pathway (AID 743075; calls by dose curve;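 also: HEK293 GripTite cells with ER-alpha and UAS-driven beta-lactamase reporter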; also: potency is read from the fitted curve at half-maximal effect)
# [6] = target: Estrogen receptor (Homo sapiens) (UniProt P03372); assay: qHTS assay to identify small molecule agonists of the estrogen receptor alpha (ER-alpha) signaling pathway using the BG1 cell line (AID 743079); also: nearly all actives have a fitted effect of over 20% in size; also: potency is read from the fitted curve at half-maximal effect
# [7] = qHTS assay to identify small molecule antagonists of the estrogen receptor alpha (ER-alpha) signaling pathway using the BG1 cell line - cell viability counter screen (AID 743081);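 also: compound given together with 17beta-estradiol as the ER stimulus; nearly all actives have a fitted effect of over 45% in size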; also: potency is read from the fitted curve at half-maximal effect; as to activity change, negative = cytotoxicity: series mostly up to about 70 µM
# Aromatase (Homo sapiens) = Aromatase (Homo sapiens) (UniProt P11511); assay: qHTS assay to identify aromatase inhibitors (AID 743083); also: nearly all actives have a fitted effect of over 55% in size; also: potency is read from the fitted curve at half-maximal effect; as to activity, negative = inhibition: series mostly up to about 70 µM
# Aromatase (Homo sapiens), sequence (P11511 whole entry, looked up): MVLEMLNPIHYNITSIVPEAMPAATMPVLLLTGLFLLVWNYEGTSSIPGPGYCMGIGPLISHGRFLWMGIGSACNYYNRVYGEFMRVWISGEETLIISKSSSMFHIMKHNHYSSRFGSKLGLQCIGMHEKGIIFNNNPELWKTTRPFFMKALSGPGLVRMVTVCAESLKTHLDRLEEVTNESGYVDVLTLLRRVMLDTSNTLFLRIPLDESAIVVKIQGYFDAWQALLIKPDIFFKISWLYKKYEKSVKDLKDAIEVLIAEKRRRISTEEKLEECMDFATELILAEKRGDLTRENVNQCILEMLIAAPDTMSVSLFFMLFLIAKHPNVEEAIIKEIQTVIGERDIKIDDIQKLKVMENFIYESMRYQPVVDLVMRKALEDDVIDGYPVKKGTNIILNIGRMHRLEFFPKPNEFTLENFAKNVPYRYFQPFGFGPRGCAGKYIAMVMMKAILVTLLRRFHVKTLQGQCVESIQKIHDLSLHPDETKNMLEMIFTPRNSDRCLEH
# [8] = qHTS assay to identify aromatase inhibitors - cell viability counter screen (AID 743084);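 also: cells stimulated with testosterone during compound exposure; nearly all actives have a fitted effect of over 55% in size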; also: potency is read from the fitted curve at half-maximal effect
# [9] = qHTS assay to identify small molecule antagonists of the estrogen receptor alpha (ER-alpha) signaling pathway using the BG1 cell line (AID 743080; calls by dose curve;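 also: BG1 cells stimulated with 17beta-estradiol alongside compound; series mostly up to about 70 µM; nearly all actives have a fitted effect of over 25% in size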)
# Summary of the method: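 Quantitative HTS on the Tox21 10K library: BG1 cells with endogenous ER-alpha and ERE-luciferase reporter, 17beta-estradiol stimulation, 21.5 h compound exposure, luminescence endpoint with parallel fluorescence cytotoxicity counter-read.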
structure (smiles),measurement,setting,value
CNc1ccc([N+](=O)[O-])cc1,Potency,[1],27.4 µM (active)
same,outcome,[2],inactive
same,Potency,[3],inactive
same,Potency,[4],inactive
same,Potency,[5],inactive
same,Potency,[6],34.4 µM (active)
same,Potency,[7],48.7 µM (active)
same,Potency,Aromatase (Homo sapiens),12.2 µM (active)
same,Potency,[8],34.4 µM (active)
Cc1nc2n(c(=O)c1CCN1CCC(c3noc4cc(F)ccc34)CC1)CCCC2,Potency,[1],inactive
same,outcome,[2],inactive
same,Potency,[3],inactive
same,Potency,[4],inactive
same,Potency,[5],inactive
same,Potency,[6],inactive
same,Potency,Aromatase (Homo sapiens),inactive
same,Potency,[8],inactive
O=C(O)c1cc(=O)c2ccccc2o1,Potency,[1],inactive
same,outcome,[2],inactive
same,Potency,[3],inactive
same,Potency,[4],inactive
same,Potency,[5],inactive
same,Potency,[6],inactive
same,Potency,[9],inactive
same,Potency,[7],inactive
same,Potency,Aromatase (Homo sapiens),inactive
same,Potency,[8],inactive
CC(C)NC[C@@H](O)COc1ccc(CC(N)=O)cc1,Potency,[1],inactive
same,outcome,[2],inactive
same,Potency,[3],inactive
same,Potency,[4],inactive
same,Potency,[5],inactive
same,Potency,[6],inactive
same,Potency,[9],inactive
same,Potency,[8],inactive
CC(CCc1ccccc1)NCC(O)c1ccc(O)c(C(N)=O)c1 (stereo not given),Potency,[1],inactive
same,outcome,[2],inactive
same,Potency,[3],inactive
same,Potency,[4],inactive
same,Potency,[5],inactive
same,Potency,[6],inactive
same,Potency,[9],inactive
same,Potency,Aromatase (Homo sapiens),inactive
same,Potency,[8],inactive and 13.7 µM (active)
COC(=O)c1ccccc1OC,Potency,[1],inactive
same,outcome,[2],inactive
same,Potency,[3],inactive
same,Potency,[4],inactive
same,Potency,[5],inactive
same,Potency,[6],inactive
same,Potency,[9],inactive
same,Potency,[7],inactive
same,Potency,Aromatase (Homo sapiens),inactive
same,Potency,[8],inactive
CC(C(=O)O)c1ccc2c(c1)[nH]c1ccc(Cl)cc12 (stereo not given),Potency,[1],inactive
same,outcome,[2],inactive
same,Potency,[3],inactive
same,Potency,[4],inactive
same,Potency,[5],inactive
same,Potency,[6],inactive
same,Potency,[9],inactive
same,Potency,[7],inactive
same,Potency,Aromatase (Homo sapiens),inactive
same,Potency,[8],inactive
ClCCl,Potency,[1],inactive
same,outcome,[2],inactive
same,Potency,[3],inactive
same,Potency,[4],inactive
same,Potency,[5],inactive
same,Potency,[6],inactive
same,Potency,[9],inactive
same,Potency,[7],inactive
same,Potency,Aromatase (Homo sapiens),inactive
same,Potency,[8],inactive
C=C(CC)C(=O)c1ccc(OCC(=O)O)c(Cl)c1Cl,Potency,[1],26.6 µM (active) and 54.1 µM (active)
same,outcome,[2],inactive
same,Potency,[3],inactive
same,Potency,[4],inactive
same,Potency,[5],inactive and 68.7 µM [fluorescent] (active)
same,Potency,[6],inactive
same,Potency,[7],inactive
same,Potency,Aromatase (Homo sapiens),inactive
same,Potency,[8],inactive
O=C(O)c1ccc2cc(C(=O)O)ccc2c1,Potency,[1],inactive
same,outcome,[2],inactive
same,Potency,[3],inactive
same,Potency,[4],inactive
same,Potency,[5],inactive
same,Potency,[6],inactive
same,Potency,[9],inactive
same,Potency,[7],inactive
same,Potency,Aromatase (Homo sapiens),inactive
same,Potency,[8],inactive
CCN(CCN)c1cccc(C)c1,Potency,[1],inactive
same,outcome,[2],inactive
same,Potency,[3],inactive
same,Potency,[4],inactive
same,Potency,[5],inactive
same,Potency,[6],inactive
same,Potency,[9],inactive
same,Potency,[7],inactive
same,Potency,Aromatase (Homo sapiens),inactive
same,Potency,[8],inactive
COC(C)=O,Potency,[1],inactive
same,outcome,[2],inactive
same,Potency,[3],inactive
same,Potency,[4],inactive
same,Potency,[5],inactive
same,Potency,[6],inactive
same,Potency,[9],inactive
same,Potency,[7],inactive
same,Potency,Aromatase (Homo sapiens),inactive
same,Potency,[8],inactive
O=C(O)Cc1ccccc1Nc1c(Cl)cccc1Cl,Potency,[1],inactive
same,outcome,[2],inactive
same,Potency,[3],inactive
same,Potency,[4],inactive
same,Potency,[5],inactive
same,Potency,[6],inactive
same,Potency,[9],inactive
same,Potency,[7],inactive
same,Potency,Aromatase (Homo sapiens),inactive
same,Potency,[8],inactive
OC1CCC(C2CCCCC2)CC1 (stereo not given),Potency,[1],inactive
same,outcome,[2],inactive
same,Potency,[3],inactive
same,Potency,[4],inactive
same,Potency,[5],inactive
same,Potency,[9],inactive
same,Potency,[7],inactive
same,Potency,Aromatase (Homo sapiens),inactive
same,Potency,[8],inactive
O=C(O)c1cc(-c2ccc(F)cc2F)ccc1O,Potency,[1],inactive
same,outcome,[2],inactive
same,Potency,[3],inactive
same,Potency,[4],inactive
same,Potency,[5],inactive
same,Potency,[6],inactive
same,Potency,[9],inactive
same,Potency,[7],inactive
same,Potency,Aromatase (Homo sapiens),inactive
same,Potency,[8],inactive
Clc1nnc(Cl)c2ccccc12,Potency,[1],inactive
same,outcome,[2],inactive
same,Potency,[3],inactive
same,Potency,[4],inactive
same,Potency,[5],inactive
same,Potency,[6],inactive
same,Potency,Aromatase (Homo sapiens),inactive
same,Potency,[8],inactive
O=C(O)O,"activity, negative = inhibition",[1],-9.25% [at 8.44 µM] (inactive)
same,activation,[2],0.119% [at 8.08 µM] (inactive)
same,"activity, negative = inhibition",[3],-5.09% [at 6.71 µM] (inactive)
same,"activity, negative = cytotoxicity",[4],16.5% [at 6.72 µM] (inactive)
same,activation,[5],-2.02% [at 6.71 µM] (inactive)
same,"activity change, negative = inhibition",[9],10.7% [at 8.47 µM] (inactive)
same,"activity change, negative = cytotoxicity",[7],-13.4% [at 8.47 µM] (inactive)
same,"activity, negative = inhibition",Aromatase (Homo sapiens),-0.932% [at 8.47 µM] (inactive)
same,"activity change, negative = cytotoxicity",[8],-13.2% [at 8.47 µM] (inactive)
C=C(C)c1cccc(C(=C)C)c1,Potency,[1],inactive
same,outcome,[2],inactive
same,Potency,[3],inactive
same,Potency,[4],inactive
same,Potency,[5],inactive
same,Potency,[9],inactive
same,Potency,Aromatase (Homo sapiens),inactive
same,Potency,[8],inactive
O=[N+]([O-])c1cccc(C(F)(F)F)c1,Potency,[1],inactive
same,outcome,[2],inactive
same,Potency,[3],inactive
same,Potency,[4],inactive
same,Potency,[5],inactive
same,Potency,[6],inactive
same,Potency,[9],inactive
same,Potency,[7],inactive
same,Potency,Aromatase (Homo sapiens),inactive
same,Potency,[8],inactive
CCc1ccc(Br)cc1,Potency,[1],inactive
same,outcome,[2],inactive
same,Potency,[3],inactive
same,Potency,[4],inactive
same,Potency,[5],inactive
same,Potency,[9],inactive
same,Potency,[7],inactive
same,Potency,Aromatase (Homo sapiens),inactive
same,Potency,[8],inactive
OC1CCCc2ccccc21 (stereo not given),Potency,[1],inactive
same,outcome,[2],inactive
same,Potency,[3],inactive
same,Potency,[4],inactive
same,Potency,[5],inactive
same,Potency,[6],inactive
same,Potency,[9],inactive
same,Potency,[7],inactive
same,Potency,Aromatase (Homo sapiens),inactive
same,Potency,[8],inactive
CN(C)Cc1ccccc1O,Potency,[1],inactive
same,outcome,[2],inactive
same,Potency,[3],inactive
same,Potency,[4],inactive
same,Potency,[5],inactive
same,Potency,[6],inactive
same,Potency,[9],inactive
same,Potency,[7],inactive
same,Potency,Aromatase (Homo sapiens),inactive
same,Potency,[8],inactive
COc1cc(/C=C/c2ccccc2)oc(=O)c1,Potency,[1],inactive
same,outcome,[2],inactive
same,Potency,[3],inactive
same,Potency,[4],inactive
same,Potency,[5],inactive
same,Potency,[6],2.52 µM (active)
same,Potency,[7],inactive
same,Potency,Aromatase (Homo sapiens),inactive
same,Potency,[8],inactive
